Source: PubChem (Buhrlage Lab, Dana-Farber Cancer Institute and Novartis Institutes for BioMedical Research (Cambridge, Mass))
USP17 block: inhibitors of human USP17 deubiquitinase; A8MUK1; purified USP17, Ub-rhodamine cleavage fluorescence, 3 h; inhibition, % at 50 µM; 47,000 tested, 6.5% active; AID 1645855
OTUD3 block: human OTUD3 deubiquitinase inhibition | 47,000 tested, 0.7% active | AID 1645858 | Q5T2D3 | inhibition, % at 25 µM | purified OTUD3, Ub-rhodamine fluorescence, 2 h
USP8 block: blocks human USP8 ubiquitin-rhodamine cleavage; inhibition, % at 20 µM; 47,000 tested, 4.2% active; AID 1645853; purified USP8, Ub-rhodamine cleavage fluorescence, 30 min
Target sequence (P40818 whole entry, looked up): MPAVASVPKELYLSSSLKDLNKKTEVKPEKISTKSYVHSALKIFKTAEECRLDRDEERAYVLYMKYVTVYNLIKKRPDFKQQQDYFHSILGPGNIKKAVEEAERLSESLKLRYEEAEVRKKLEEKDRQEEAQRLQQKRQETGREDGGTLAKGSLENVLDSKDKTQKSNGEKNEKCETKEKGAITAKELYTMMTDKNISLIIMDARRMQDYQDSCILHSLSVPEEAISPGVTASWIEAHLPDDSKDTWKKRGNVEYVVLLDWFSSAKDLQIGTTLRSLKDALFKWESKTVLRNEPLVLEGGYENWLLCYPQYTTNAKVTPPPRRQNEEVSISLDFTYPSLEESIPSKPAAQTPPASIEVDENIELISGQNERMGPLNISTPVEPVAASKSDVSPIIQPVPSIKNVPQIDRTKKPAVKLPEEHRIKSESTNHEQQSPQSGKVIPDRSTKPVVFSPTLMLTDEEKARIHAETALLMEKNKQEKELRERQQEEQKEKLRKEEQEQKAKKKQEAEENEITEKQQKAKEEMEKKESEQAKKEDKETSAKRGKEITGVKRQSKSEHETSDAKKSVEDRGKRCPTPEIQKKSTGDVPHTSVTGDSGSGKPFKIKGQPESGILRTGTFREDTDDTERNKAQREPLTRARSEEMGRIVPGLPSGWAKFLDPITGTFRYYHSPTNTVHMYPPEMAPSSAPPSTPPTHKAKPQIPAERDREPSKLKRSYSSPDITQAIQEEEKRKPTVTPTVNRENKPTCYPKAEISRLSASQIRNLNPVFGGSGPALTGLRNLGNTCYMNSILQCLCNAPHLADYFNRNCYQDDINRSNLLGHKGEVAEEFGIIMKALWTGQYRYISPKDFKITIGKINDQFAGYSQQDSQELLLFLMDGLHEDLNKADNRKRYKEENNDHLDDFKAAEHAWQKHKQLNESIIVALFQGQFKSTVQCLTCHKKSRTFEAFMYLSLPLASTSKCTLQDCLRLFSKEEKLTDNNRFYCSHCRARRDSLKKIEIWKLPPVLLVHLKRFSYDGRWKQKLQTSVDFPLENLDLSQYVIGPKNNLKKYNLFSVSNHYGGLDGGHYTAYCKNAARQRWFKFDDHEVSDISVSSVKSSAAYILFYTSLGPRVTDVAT
USP28 inh: blocks human USP28 ubiquitin-rhodamine cleavage | purified USP28, Ub-rhodamine cleavage fluorescence, 30 min | inhibition, % at 25 µM | 47,000 tested, 3% active
USP10 inh: inhibitors of human USP10 deubiquitinase; Q14694; purified USP10, Ub-rhodamine fluorescence, 60 min; inhibition, % at 20 µM; 47,000 tested, 1.1% active; AID 1645856
USP30 inh: inhibitors of human USP30 deubiquitinase | 47,000 tested, 5.3% active | AID 1645860 | inhibition, % at 25 µM | purified USP30, Ub-rhodamine cleavage fluorescence
Active calls of the source: *. Hits are enriched below; roughly 13% of the tested compounds scored in any of these assays. No stated cut-off is given here; in the data, active means inhibition above about 30%; inactive means the rest.

For CC(=O)C1=C(C)Nc2nc3ccccc3n2C1c1cccs1 (centres undefined) the results were USP17 block 38*, OTUD3 block 20, USP8 block -1, USP28 inh 22, USP10 inh 0 and USP30 inh 49*.
O=C(c1ccc([N+](=O)[O-])cc1)N1CCC(c2nc3c(nnn3Cc3cccc(F)c3)c(=O)[nH]2)CC1 was read as USP17 block -3, OTUD3 block 3, USP8 block -116, USP28 inh 9, USP10 inh 8 and USP30 inh 21.
For COc1cc(C)ccc1OCc1nc2ccc(Cl)cc2[nH]1 the results were USP17 block 6, OTUD3 block -6, USP8 block 18, USP28 inh 5, USP10 inh 0 and USP30 inh -8.
O=C1CC(c2cc3c(cc2Br)OCO3)c2cc3c(cc2N1)OCCO3 (centres undefined) was read as USP17 block 67*, OTUD3 block 0, USP8 block 4, USP28 inh 11, USP10 inh 40* and USP30 inh 18.
For COc1cc2nc(CN3CCN(c4ccccc4F)CC3)[nH]c(=O)c2cc1OC the results were USP17 block -7, OTUD3 block 5, USP8 block -2, USP28 inh 1, USP10 inh -5 and USP30 inh -4.
O=c1c(NCCN2CCCC2)nc2ccncc2n1Cc1ccccc1 was read as USP17 block 66*, OTUD3 block 3, USP8 block -7 and USP10 inh -5.
`O=C(Nc1ccc(N2CCCCC2)cc1)c1cccc(N2C(=O)CCS2(=O)=O)c1` gave USP17 block 21, OTUD3 block 3, USP8 block 43*, USP28 inh 1, USP10 inh 3 and USP30 inh -13.
For Cc1cc(NC(=O)Cn2c(=O)n(CCCC(=O)NC3CCCC3)c(=O)c3cc(Cl)ccc32)n[nH]1 the results were USP17 block -6, OTUD3 block -13, USP8 block -2, USP28 inh -6, USP10 inh 0 and USP30 inh 0.
COc1cccc(NS(=O)(=O)c2cc(-c3[nH]ncc3C(=O)N3CCCC3)oc2C)c1 was read as USP17 block 1, OTUD3 block 18, USP8 block 6, USP28 inh 11, USP10 inh 8 and USP30 inh -20.
`Cc1nn(C)c2c1[C@@H](c1ccc(F)c(Br)c1)[C@H](NC(=O)c1ccccc1)C(=O)N2` gave USP17 block -11, OTUD3 block -12, USP8 block -20, USP28 inh 71*, USP10 inh 0 and USP30 inh -29.
CCC(=O)Nc1c(C)noc1/C=C\c1ccc(S(=O)(=O)Nc2ccc(F)cc2F)cc1 was read as USP17 block 22, OTUD3 block 3, USP8 block 6, USP28 inh 3, USP10 inh 2 and USP30 inh 46*.
`COc1cc(CC(=O)N2CCc3cc(-c4ccno4)ccc32)cc(OC)c1` gave USP17 block -29, OTUD3 block -48, USP8 block -30, USP28 inh -28, USP10 inh -1 and USP30 inh -147.
`CSc1ccc(-c2noc(-c3cnccn3)n2)cc1` gave USP17 block 0, OTUD3 block 0, USP8 block 0, USP28 inh -4, USP10 inh 0 and USP30 inh -5.
Cc1ccc(NC(=O)Cn2cncc(-c3nc(-c4ccccc4)cs3)c2=O)cc1F was read as USP17 block 9, OTUD3 block 2, USP8 block 41*, USP28 inh -3, USP10 inh 33* and USP30 inh -14.
For Cc1cc(C)n2nc(NCc3cccc(Cl)c3)nc2n1 the results were USP17 block 0, OTUD3 block 4, USP8 block 15, USP28 inh 32*, USP10 inh 1 and USP30 inh 10.
`Cc1nnn(C23CC4CC(CC(CC(=O)NCc5ccc6c(c5)OCO6)(C4)C2)C3)n1` gave USP17 block -24, OTUD3 block -7, USP8 block -16, USP28 inh -13, USP10 inh 1 and USP30 inh -15.
Screening Cn1nc(Cl)c(Cl)c1Oc1ccc(S(=O)(=O)Nc2ccc(Oc3ccc(C(F)(F)F)cn3)c(Cl)c2)cc1 returned USP17 block 3, OTUD3 block -8, USP8 block 16, USP28 inh 0, USP10 inh 69* and USP30 inh -5.
Screening CC(=O)Nc1ccc([C@@H]2CN(Cc3ccc(F)cc3)C[C@]23CCCC(=O)N3)cc1 returned USP17 block 13, OTUD3 block 14, USP8 block 14, USP28 inh 11, USP10 inh 0 and USP30 inh 11.
`COc1ccc(C(=O)N(Cc2ccccc2)C(C)(C)c2ccccc2)c(OC)c1` gave USP17 block 29, OTUD3 block 18, USP8 block 11, USP28 inh 13, USP10 inh 8 and USP30 inh 44*.
For CC(=O)N1c2ccccc2NC2=C(C(=O)CC(c3ccccc3)C2)C1c1ccco1 (centres undefined) the results were USP17 block -11, OTUD3 block 0, USP8 block -21, USP28 inh 0, USP10 inh -1 and USP30 inh -4.
For Cc1cc(C)n(-c2nc(C)c(C)c(=O)n2CC(=O)NC2CCCCC2)n1 the results were USP17 block -3, OTUD3 block -5, USP8 block -7, USP28 inh -10, USP10 inh -2 and USP30 inh -15.
Cc1cc2c3c([nH]c2cc1S(=O)(=O)Nc1c(C)cccc1C)CCCC3=O was read as USP17 block -37, OTUD3 block -14, USP8 block -6, USP28 inh -39, USP10 inh -3 and USP30 inh -114.
Screening COc1cnc(CSc2ccccc2)cc1OCC(=O)Nc1ccccc1 returned USP17 block -1, OTUD3 block -6, USP8 block -11, USP28 inh -4, USP10 inh 3 and USP30 inh -7.
COCCn1ccc2nc(C)c(C(=O)NCc3ccc(C)cc3)cc2c1=O was read as USP17 block -5, OTUD3 block -1, USP8 block -6, USP28 inh -8, USP10 inh -2 and USP30 inh -9.
Screening Cc1cc(NCCC(=O)Nc2ccc(F)cc2)n2nc(-c3cccnc3)nc2n1 returned USP17 block -3, OTUD3 block -6, USP8 block 5, USP28 inh 8, USP10 inh -10 and USP30 inh -1.
`CCn1cnc2c(-c3ccccc3)cn(CC(=O)Nc3cccc(C(C)=O)c3)c2c1=O` gave USP17 block 8, OTUD3 block -8, USP8 block 7, USP28 inh -18, USP10 inh -7 and USP30 inh -34.
CCCn1c(NC(=O)Cc2coc3cc(OC)ccc23)nc2ccccc21 was read as USP17 block 9, OTUD3 block -20, USP8 block 61*, USP28 inh -21, USP10 inh -2 and USP30 inh -88.
